Screening results: PubChem, National Center for Advancing Translational Sciences (NCATS)
GLP-1R inv ag: inverse agonists of human GLP-1 receptor. P43220. HEK293 GLP-1R CRE-luciferase, luminescence, 24 h; GLP-1R form is constitutively active. Potency, µM (highest dose often 38.3 µM), for the others: at the highest dose activity change, negative = inhibition, hits mostly inhibitors. actives 1.6% (n = 410,000). AID 624417; also: % is scaled to controls: 0 for no effect and ±100 for the full control effect; nearly all actives have a fitted effect of over 55% in size
Target sequence (P43220 whole entry, looked up): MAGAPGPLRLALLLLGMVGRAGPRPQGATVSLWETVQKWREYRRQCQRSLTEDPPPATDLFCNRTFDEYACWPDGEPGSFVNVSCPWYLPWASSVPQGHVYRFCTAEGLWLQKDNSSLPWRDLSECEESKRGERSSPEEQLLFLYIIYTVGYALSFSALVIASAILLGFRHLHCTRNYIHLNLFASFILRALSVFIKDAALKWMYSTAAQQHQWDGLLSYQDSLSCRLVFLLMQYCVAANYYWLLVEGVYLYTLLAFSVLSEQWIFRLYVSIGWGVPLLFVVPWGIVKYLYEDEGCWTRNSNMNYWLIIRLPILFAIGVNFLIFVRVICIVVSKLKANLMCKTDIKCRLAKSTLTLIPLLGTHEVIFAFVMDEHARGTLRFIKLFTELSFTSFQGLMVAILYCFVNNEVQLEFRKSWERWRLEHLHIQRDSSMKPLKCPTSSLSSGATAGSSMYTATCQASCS
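Inverse agonism was detected as reduced cAMP-driven luciferase luminescence after 24 h compound treatment. The cells were HEK293 clones expressing constitutively active human GLP-1R with the reporter. Reporter-only and GPR119 cell lines served as counterscreen controls.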
BRCA1 expr up: activators of BRCA1 expression; Potency, µM (titrated, usually from 46.1 µM), inactives show at the top dose activation, actives largely listed as activators; actives 1.1% (n = 380,000); MCF7-BRCA1-FFLuc reporter, luminescence, 48 h; response scale: scaled: vehicle 0%, 10 µM genistein 100%; also: nearly all actives have a fitted effect of over 80% in size
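Using MCF7 cells harboring a BRCA1 firefly luciferase reporter, plated 2 h before compound pinning, the screen measured luminescence after 48 h incubation. Responses were normalized to DMSO and 10 microM genistein, then fitted for concentration-effect.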
GLP1R cytotox: cytotoxic in the GLP-1 receptor inverse agonist counter-screen; HEK293 cAMP-luciferase reporter cells, luminescence, 24 h; Potency, µM (top dose mostly 38.3 µM), without a hit: at the top dose activity change, negative = inhibition, most hits filed as inhibitors; actives 0.13% (n = 410,000);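 also: loss of luciferase light is scored as toxicity; % is scaled to controls: 0 for no effect and ±100 for the full control effect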
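Here, cytotoxicity is scored as loss of luminescence. The MLSMR collection was tested on cells seeded in medium containing 10% Nu serum, with a 24 hr compound exposure preceded by 12 hours of culture.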
GLP1R ag: agonists of human GLP-1 receptor | P43220 | HEK293 GLP-1R CRE-luciferase, luminescence, 4-6 h; cells express a hypersensitive GLP-1R form | Potency, µM (top dose mostly 45.6 µM), without a hit: at the highest dose activation, actives largely listed as activators | actives 0.007% (n = 380,000) | AID 624172; also: % of control where 0% means no effect
Starred values were filed as active, the others as inactive; ? = inconclusive; nt = not tested or not shown; [ ] = dose if it differs, or a comment. Rows were chosen to be rich in hits. Some 2.6% of all compounds tested hit in one or more screens of this group. Calls follow the shape of the dose curve; as a rule, active = well fitted curve in the direction sought with a large enough effect; inconclusive = small, poorly fitted or top-dose-only effect, or another doubt; inactive = no such curve, though single readings can be large; an effect the other way counts as inactive or inconclusive. Potency is read from the fitted curve at half-maximal effect.

SMILES	GLP-1R inv ag	BRCA1 expr up	GLP1R cytotox	GLP1R ag
CCOC(=O)[C@]12Cc3ccc(C)cc3[C@H]1N(C1CCCCC1)C(=O)c1cc(OC)ccc12	?	-65.0%	11.2µM*	-12.0%
CC(C)(C)c1ccc(OCC(=O)Nc2ccc(Cl)cc2C(=O)c2ccccc2)cc1	-4.0%	nt	-10.6%	nt
CC[C@@H](C(=O)[C@@H](C)[C@@H](O)[C@H](C)[C@@H]1O[C@@H]([C@@H](CC)C(=O)O)CC[C@@H]1C)[C@H]1O[C@]2(C=C[C@@H](O)[C@]3(CC[C@@](C)([C@H]4CC[C@](O)(CC)[C@H](C)O4)O3)O2)[C@H](C)C[C@@H]1C	?	-10.8%	3.98µM*	-15.5%
CCN(Cc1nc2cc(Cl)ccc2c(=O)[nH]1)C(=O)c1cccc(OCc2c(C)noc2C)c1	-8.5%	-2.4%	?	15.9%
CC[C@@H](C(=O)[C@@H](C)[C@@H](O)[C@H](C)CCc1ccc(C)c(O)c1C(=O)O)[C@H]1O[C@](CC)([C@H]2CC[C@](O)(CC)[C@H](C)O2)C[C@@H]1C	10µM*	-74.4%	10µM*	-11.2%
CCN1CCN(c2ccc(NC(=O)c3ccc4c(c3)[nH]c(=O)n4Cc3ccc(OC)cc3)cc2)CC1	?	-8.3%	?	0.4%
CCCCC(=O)Nc1c(C(=O)N2CCN(c3ccccc3F)CC2)oc2ccccc12	?	nt	-14.2%	nt
O=C(CN1CCN(S(=O)(=O)c2cc(Br)ccc2Br)CC1)NCc1ccccc1Cl	?	-52.8%	19.5%	2.4%
CC1(C)CC[C@]2(C(=O)O)CC[C@]3(C)C(=CC[C@@H]4[C@@]5(C)CC[C@H](O[C@@H]6O[C@H](C(=O)O)[C@@H](O)[C@H](O[C@@H]7OC[C@H](O)[C@H](O)[C@H]7O)[C@H]6O)C(C)(C)[C@@H]5CC[C@]43C)[C@@H]2C1	?	-53.9%	?	-17.1%
O=C(c1ccc2nsnc2c1)N1CCN(c2ccc([N+](=O)[O-])cc2)CC1	-24.9%	-38.6%	?	-2.1%
COc1ccc(CCNC(=O)COC(=O)Cc2ccccc2)cc1	0.7%	3.2%	-2.7%	2.8%
COc1cc(CC(C)N)cc2c1OCO2 (centres undefined)	nt	nt	nt	-5.6%[96 µM]
[Cl-].[Cl-].[Hg+2]	nt	nt	nt	-7.5%
CN(Cc1ccccc1)C(=O)c1ccc(NC(=O)C2CCN(C(=O)OC(C)(C)C)CC2)cc1	5.01µM*	-30.1%	14.1%	-0.5%
O=c1c2ccccc2nc(-c2ccccc2)n1-c1cccnc1	-5.7%	-9.3%	-25.3%	-0.4%
CC(C)OCCCNC(=O)c1c(N)n(Cc2cccs2)c2nc3ccccc3nc12	11.2µM*	-63.3%	245.9%	-9.7%
O=C(Nc1ccc(OC(F)(F)F)cc1)C1CCN(S(=O)(=O)c2cccs2)CC1	5.01µM*	nt	-26.0%	nt
CC(C)CCn1c(N)c(C(=O)NCc2cccs2)c2nc3ccccc3nc21	0.0%	-56.0%	18.1%	1.2%
COc1ccc(-n2c(/C=C/c3cccc(F)c3)nc3ccccc3c2=O)c(OC)c1	-18.5%	9.8%	-3.9%	9.5%
Cc1ccc2cc3c(NC(=O)C(C)C)nn(C)c3nc2c1	45.1%	-20.5%	117.8%	0.1%
O=C(Nc1ccc(F)cc1)NC1CCN(Cc2ccccc2)CC1	?	2.3%	-25.6%	-1.0%
CCC(Oc1ccccc1OC)C(=O)Nc1ccc2c(c1)OCCO2 (centres undefined)	?	-2.9%	-13.1%	-2.7%
CCOc1cc(CNCCO)cc(Br)c1OCc1ccc(Cl)cc1	?	-88.6%	?	-5.4%
O=C(c1cc2ccccn2n1)N1CCN(Cc2ccccc2)CC1	-13.7%	10µM*	-4.1%	-6.0%
COc1cc(C2c3cc4c(cc3CC3COC(=O)C32)OCO4)cc(OC)c1OC (centres undefined)	0.282µM*	-46.6%	?	20.4%
SMILES	GLP-1R inv ag	BRCA1 expr up	GLP1R cytotox	GLP1R ag
COc1cc(CCN)c(OC)cc1Br	nt	nt	nt	-3.7%[96 µM]
CC1CCC(NC(=O)CN2CCN(S(=O)(=O)c3ccc(Br)s3)CC2)CC1 (centres undefined)	10µM*	-12.0%	?	-0.6%
Cc1ccccc1C(=O)Oc1cccc(Nc2ncnc3ccccc23)c1	11.2µM*	-59.2%	-25.1%	-15.8%
COc1ccc(N2CCN(CCCNC(=O)c3cnn(-c4ccc(F)cc4)c3-n3cccc3)CC2)cc1	?	-13.7%	6.0%	-9.6%
CCOP(=O)(OCC)C(NC(=O)Nc1ccc(Cl)c(Cl)c1)c1ccccc1 (centres undefined)	8.91µM*	-54.6%	-8.7%	1.2%
O=P(Nc1ccccc1)(Oc1ccccc1)Oc1ccccc1	?	-1.0%	-14.6%	7.8%
COc1ccc(S(=O)(=O)NCCc2sc3nc(-c4ccc(C)cc4)nn3c2C)cc1F	?	nt	9.5%	nt
O=c1c2ccccc2nc(-c2ccccc2)n1-c1ccccc1	5.01µM*	2.4%	2.1%	13.7%
CCOC(=O)C(O)(c1ccc(NC(=O)c2ccc(Cl)c(Cl)c2)cc1)C(F)(F)F (centres undefined)	5.01µM*	-9.1%	-19.1%	1.2%
COc1ccc(S(=O)(=O)N2CCN(C/C=C/c3ccccc3)CC2)cc1F	?	-28.0%	280.7%	10.5%
COc1cccc(OP(=O)(Nc2ccccc2)Oc2cccc(OC)c2)c1	10µM*	-1.0%	?	7.3%
O=C1c2ccccc2C(=O)C1C(=O)C(c1ccccc1)c1ccccc1	nt	nt	nt	-1.0%
Cc1ccc(-n2sc3ccccc3c2=O)cc1	?	-12.0%	10µM*	-3.3%
COc1cc2nc(Nc3cccc(F)c3)nc(N)c2cc1OC	10µM*	-1.7%	?	6.0%
CC12CCC(O)CC1CCC1C2CCC2(C)C(C3=CC(=O)OC3)C(O)CC12O (centres undefined)	?	-88.2%	-1.5%	-18.1%
CCN(CC)c1ccc(/C=N/NC(=O)CNC(=O)C2COc3ccccc3O2)c(O)c1 (centres undefined)	?	-84.1%	?	-7.8%
CCOC(=O)c1cccc(NC(=O)c2cnc(N3CCCCC3)c3ccccc23)c1	?	nt	0.6%	nt
CCCCc1nc2ccccc2c(=O)n1-c1ccc(O)cc1	2.24µM*	-20.0%	-8.2%	26.7%
COC(=O)C1(C(=O)OC)C[C@H](c2ccc(OC)cc2)N(Cc2ccccc2OC)[C@@H]1c1ccccc1	?	nt	16.0%	nt
CCOc1cc(CNC(C)(C)CO)cc(Br)c1OCc1ccc(Cl)cc1Cl	5.01µM*	-4.7%	?	-16.0%
CCc1ccc(-c2nc(CN3CCCC(C(=O)N4CCN(c5cc(Cl)ccc5C)CC4)C3)c(C)o2)cc1 (centres undefined)	4.47µM*	nt	?	nt
COC(=O)c1[nH]c2ccc(C)cc2c1NC(=O)CN1CCCc2ccccc21	?	-66.5%	?	-10.6%
Cc1cc(C)nc(-n2nc(C)c(Sc3ccc(F)cc3)c2N)n1	?	7.08µM*	?	10.7%
CC(C)(C)OC(=O)N(CCc1ccccc1)Cc1ccc(OCc2cccc(NC(=O)c3ccccc3)c2)cc1	7.94µM*	-31.9%	3.1%	6.0%
